From PubChem BioAssay (EPA / NIEHS)
Activity calls are given as the source filed them. The calls were made as follows: active = hit-call score of the fitted dose curve at least 0.9, where 1 is the maximum; inactive = score below 0.9.

Columns and labels:
[1] = read-out: Vascular endothelial growth factor receptor 2 (Homo sapiens) (UniProt P35968); test: BSK_4H_VEGFRII: BioMAP Diversity Plus: 4H Assay for Vascular endothelial growth factor receptor 2 (VEGFR2) Biomarker Activity (AID 2283031); conditions: primary human endothelial cells (HUVEC); actives raise or lower the signal
Summary of the method: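 Primary human umbilical vein endothelial cells (4H system), 24 h exposure; cell-surface VEGFR2 measured by ELISA. Bidirectional fitting versus DMSO; cytotoxicity checked in parallel by SRB total-protein staining.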

[2] = read-out: Human Leukocyte Antigen - DR isotype (HLADR), HLA-DRA (gene 3122); test: BSK_BE3C_HLADR: BioMAP Diversity Plus: BE3C Assay for Human Leukocyte Antigen - DR isotype (HLADR) Biomarker Activity (AID 2283032); conditions: primary human bronchial epithelial cells; actives raise or lower the signal
Summary of the method: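 ELISA read-out of HLA-DR on human lung bronchial epithelial primary cells, measured 24 h post-dosing. Both increases and decreases were scored relative to DMSO vehicle.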

[3] = read-out: Vascular cell adhesion molecule 1 (VCAM1), VCAM1 (gene 7412); test: BSK_4H_VCAM1: BioMAP Diversity Plus: 4H Assay for Vascular cell adhesion molecule 1 (VCAM1) Biomarker Activity (AID 2283033); conditions: primary human endothelial cells (HUVEC); actives raise or lower the signal
Summary of the method: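 ELISA read-out of VCAM-1 on human umbilical vein endothelium 24 hours after chemical dosing; gain or loss of signal was fitted relative to DMSO, with sulforhodamine B staining of parallel cultures flagging overt cytotoxicity.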

[4] = read-out: Interferon-gamma inducible Protein 10 (IP10), CXCL10 (gene 3627); test: BSK_BE3C_IP10: BioMAP Diversity Plus: BE3C Assay for Interferon-gamma inducible Protein 10 (IP10) Biomarker Activity (AID 2283034); conditions: primary human bronchial epithelial cells; actives raise or lower the signal
Summary of the method: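 Chemical is dosed onto human lung bronchial epithelial primary cells, cultures are incubated 24 h, and IP-10 is then quantified by ELISA. Gain or loss of signal is fitted in both directions relative to DMSO.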

[5] = read-out: Monokine induced gamma interferon (MIG), CXCL9 (gene 4283); test: BSK_BE3C_MIG: BioMAP Diversity Plus: BE3C Assay for Monokine induced gamma interferon (MIG) Biomarker Activity (AID 2283035); conditions: primary human bronchial epithelial cells; actives raise or lower the signal;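 also: MIG protein measured by ELISA in BE3C cultures after 24 h of dosing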
Summary of the method: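 MIG level was determined by ELISA after 24 h chemical treatment of primary human bronchial epithelial cells. Values were fitted bidirectionally with DMSO as the negative control and activity baseline.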

[6] = read-out: Transforming growth factor beta 1 (TGFb1), TGFB1 (gene 7040); test: BSK_BE3C_TGFb1: BioMAP Diversity Plus: BE3C Assay for Transforming growth factor beta 1 (TGFb1) Biomarker Activity (AID 2283036;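 also: TGF-b1 protein level measured by ELISA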); conditions: primary human bronchial epithelial cells; actives raise or lower the signal
Summary of the method: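 Primary human lung bronchial epithelial cells; compound exposure 24 h; TGF-b1 by ELISA; bidirectional fit, DMSO baseline. Parallel SRB total-protein staining for cytotoxicity.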

[7] = read-out: Plasminogen activator inhibitor-1 (PAI1), SERPINE1 (gene 5054); test: BSK_BE3C_PAI1: BioMAP Diversity Plus: BE3C Assay for Plasminogen activator inhibitor-1 (PAI1) Biomarker Activity (AID 2283037); conditions: primary human bronchial epithelial cells; actives raise or lower the signal
Summary of the method: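 Primary human lung bronchial epithelial cells; chemical dosing; 24 h; PAI-1 measured by ELISA; bidirectional fit referenced to DMSO as negative control.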

[8] = read-out: urokinase plasminogen activator (uPA), PLAU (gene 5328); test: BSK_BE3C_uPA: BioMAP Diversity Plus: BE3C Assay for urokinase plasminogen activator (uPA) Biomarker Activity (AID 2283038); conditions: primary human bronchial epithelial cells; actives raise or lower the signal
Summary of the method: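 Primary human bronchial epithelial cells, uPA measured by ELISA 24 h after dosing. Bidirectional change relative to DMSO; cytotoxicity checked in parallel cultures by sulforhodamine B total-protein staining.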

[9] = read-out: Urokinase-type plasminogen activator receptor (uPAR), PLAUR (gene 5329); test: BSK_BE3C_uPAR: BioMAP Diversity Plus: BE3C Assay for Urokinase-type plasminogen activator receptor (uPAR) Biomarker Activity (AID 2283039); conditions: primary human bronchial epithelial cells; actives raise or lower the signal;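 also: uPAR protein level measured by ELISA on the cells; cells exposed to compound for one day before measurement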
Summary of the method: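 Human bronchial epithelial primary cells; chemical exposure 24 h; uPAR by ELISA; bidirectional fit vs DMSO control.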

[10] = read-out: Interleukin-6 (IL6), IL6 (gene 3569); test: BSK_CASM3C_IL6: BioMAP Diversity Plus: CASM3C Assay for Interleukin-6 (IL6) Biomarker Activity for (AID 2283040); conditions: primary human coronary artery smooth muscle cells; actives raise or lower the signal
[11] = read-out: Tissue plasminogen activator (tPA), PLAT (gene 5327); test: BSK_BE3C_tPA: BioMAP Diversity Plus: BE3C Assay for Tissue plasminogen activator (tPA) Biomarker Activity (AID 2283041); conditions: primary human bronchial epithelial cells; actives raise or lower the signal
Summary of the method: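 Primary human lung bronchial epithelial cultures receive test chemical; after 24 h, tPA is quantified by ELISA, and gain or loss of signal is fitted bidirectionally relative to DMSO baseline.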

[12] = read-out: Interleukin-8 (IL8), CXCL8 (gene 3576); test: BSK_CASM3C_IL8: BioMAP Diversity Plus: CASM3C Assay for Interleukin-8 (IL8) Biomarker Activity (AID 2283042); conditions: primary human coronary artery smooth muscle cells; actives raise or lower the signal;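 also: IL-8 protein level quantified by ELISA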
[13] = read-out: Human Leukocyte Antigen - DR isotype (HLADR), HLA-DRA (gene 3122); test: BSK_CASM3C_HLADR: BioMAP Diversity Plus: CASM3C Assay for Human Leukocyte Antigen - DR isotype (HLADR) Biomarker Activity (AID 2283043); conditions: primary human coronary artery smooth muscle cells; actives raise or lower the signal;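 also: cell-surface HLA-DR protein level quantified by ELISA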
[14] = read-out: Macrophage colony-stimulating factor (MCSF), CSF1 (gene 1435); test: BSK_CASM3C_MCSF: BioMAP Diversity Plus: CASM3C Assay for Macrophage colony-stimulating factor (MCSF) Biomarker Activity (AID 2283044); conditions: primary human coronary artery smooth muscle cells; actives raise or lower the signal;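 also: M-CSF protein amount quantified by ELISA after 24 h exposure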
[15] = read-out: Low-density lipoprotein receptor (LDLR), LDLR (gene 3949); test: BSK_CASM3C_LDLR: BioMAP Diversity Plus: CASM3C Assay for Low-density lipoprotein receptor (LDLR) Biomarker Activity (AID 2283045); conditions: primary human coronary artery smooth muscle cells; actives raise or lower the signal;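 also: LDLR protein level on the cell surface quantified by ELISA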
[16] = read-out: Monocyte Chemoattractant Protein-1 (MCP1), CCL2 (gene 6347); test: BSK_CASM3C_MCP1: BioMAP Diversity Plus: CASM3C Assay for Monocyte Chemoattractant Protein-1 (MCP1) Biomarker Activity (AID 2283046); conditions: primary human coronary artery smooth muscle cells; actives raise or lower the signal;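 also: MCP-1 level quantified by ELISA 24 h after dosing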
[17] = BSK_CASM3C_Proliferation: Cell Proliferation Assessment in the BioMAP Diversity Plus: CASM3C Assay (AID 2283047); conditions: primary human coronary artery smooth muscle cells;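 also: sulforhodamine B total protein stain as relative cell number at 560 nm; sub-confluent cells exposed 48 h before staining; fitted both ways against DMSO so gain or loss of cell number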
[18] = read-out: Monokine induced gamma interferon (MIG), CXCL9 (gene 4283); test: BSK_CASM3C_MIG: BioMAP Diversity Plus: CASM3C Assay for Monokine induced gamma interferon (MIG) Biomarker Activity (AID 2283048); conditions: primary human coronary artery smooth muscle cells; actives raise or lower the signal;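 also: MIG protein level measured by ELISA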
[19] = read-out: serum amyloid A (SAA), SAA1 (gene 6288); test: BSK_CASM3C_SAA: BioMAP Diversity Plus: CASM3C Assay for serum amyloid A (SAA) Biomarker Activity (AID 2283049); conditions: primary human coronary artery smooth muscle cells; actives raise or lower the signal;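 also: SAA protein level quantified by ELISA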

Measured: AC50

C=CC(=O)OCC(C)OCC(C)OCC(C)OC(=O)C=C (stereo not drawn)
active: [2] 13.6 µM | [3] 10.1 µM | [4] 30.6 µM | [10] 16.1 µM | [13] 14.9 µM | [14] 25.2 µM | [16] 20 µM | [17] 20 µM | [18] 29.1 µM | [19] 5.95 µM
inactive: [1] | [5] | [6] | [7] | [8] | [9] | [11] | [12] | [15]

CC(C)CCCCCOC(=O)CS
inactive: all assays above

CC(C)[N+](C)(CCOC(=O)C1c2ccccc2Oc2ccccc21)C(C)C
inactive: all assays above

Fc1ccc(Br)cc1
inactive: all assays above

Nc1nc(N)nc(-c2ccccc2)n1
not listed: [6]
inactive: all other assays above

CC(C)C(=O)OCCc1ccccc1
not listed: [6]
inactive: all other assays above

Cc1ccc([N+](=O)[O-])cc1N
inactive: all assays above

CC=C(C)C=CC=C(C)C
active: [2] 15.9 µM | [8] 54.6 nM | [11] 3.97 µM | [13] 3.97 µM | [14] 0.46 µM | [17] 24 µM
inactive: all other assays above

O=C(Cl)c1c(Cl)c(Cl)c(C(=O)Cl)c(Cl)c1Cl
inactive: all assays above

CC(Cl)COP(=O)(OCC(C)Cl)OCC(C)Cl (stereo not drawn)
active: [17] 0.159 µM
inactive: all other assays above
